The whole screen tested about 290,000 compounds, of which about 1,800 (0.62%) were called active. For the sample, actives were picked, then their nearest neighbours and some compounds at random. A number with no mark means an inactive call. No stated cut-off is given here; in the data, active means inhibition above about 50%; inactive means the rest.

The assay can be described thus: inhibition of NOD2-driven NF-kB reporter – cell-based, luminescence, uHTS, HEK293 (AID 1566). The conditions noted are these: HEK293 NOD2/NF-kB luciferase reporter, at 4 µM, active compounds read high.
For `CC(C)c1oc(=O)cc2c1[C@@H](O)[C@H]1OC(=O)[C@@]3(C)CC[C@@H](O)[C@@]2(C)C13` (stereo partly specified), the inhibition is 20%. Next, `O=C(c1ccc(N2CCCCCC2)c([N+](=O)[O-])c1)N1CCC2(CC1)OCCO2`: 73.2% (active); `CC(Cc1ccsc1)NCc1cn[nH]c1-c1ccc(F)cc1F` (stereo unspecified): 10.2%; `Cc1c(C(=O)Nc2ccccc2)cc(-c2ccccc2)n1CCCN1CCOCC1`: 8.6%.

For the molecule `CC1C(OC(=O)CCC(=O)NC(C)(C)CO)O[C@H]2OC3(C)CC[C@H]4[C@H](C)CCC1C24OO3` (stereo partly specified), the inhibition is 64.5% (active).

`COc1ccccc1/C=C1\C(=O)NC(=S)N(c2ccccc2)C1=O`: the inhibition was 11.6%. With `CCOc1ccc(-c2cc(C)[n+](CCN3CCOCC3)c(-c3ccc(OCC)cc3)c2)cc1`, the inhibition was 21.6%.

For the molecule `COC(=O)C(C)NC(=S)N1CC2C[C@@H](C1)Cn1c2cccc1=O` (stereo partly specified), the inhibition is 14.9%. Regarding `O=c1[nH]c(=O)n(CCC2=CCCCC2)c(O)c1/C=N/Nc1ccccc1`, the inhibition was 15.6%. For `Cc1nn(Cc2ccccc2Cl)c(C)c1C(=O)NC1CCCc2ccccc21` (stereo unspecified), the inhibition was 20.5%. Next, `O=c1c2ccccc2nc(/C=C/c2ccc(O)cc2)n1-c1ccccc1O`: -2.5%; `CC1CCCN(c2ccc(C(=O)N3CCC4(CC3)OCCO4)cc2[N+](=O)[O-])C1` (stereo unspecified): 15.8%; `O=C(Cn1cc(C(=O)c2ccccc2F)c2ccccc21)NC1CC1`: 13.6%. In the case of `O=C(CCNC(=O)N1C[C@H]2C[C@@H](C1)c1cccc(=O)n1C2)Nc1cccc(Cl)c1`, the inhibition was 13.1%. Under `COc1ccc(-c2nc(CSCC(=O)N3CCC4(CC3)OCCO4)c(C)o2)cc1OC` stands -11.2%; under `O=C(Nc1cccc(OC(=O)N2CCCCC2)c1)N1CCOCC1`, -0.1%. Under `CC12CC[C@H]3[C@@H](CCC4(O)C[C@H](O)CCC34/C=N/NC(=O)c3ccccc3Cl)C1(O)CCC2C1=CC(=O)OC1` (stereo partly specified) stands 25.4%; under `COc1ccc(-c2cc(=NCCCCCC(=O)O)c3cc(C)ccc3o2)cc1`, -4.2%. Under `CCc1ccc(OCC(=O)N2CCN(Cc3ccc4c(c3)OCO4)CC2)cc1` stands -4.3%.

On to `CC(=O)OC1CC[C@]2(C#N)[C@H]3CC[C@]4(C)[C@H](C5C=CC(=O)O5)CCC4(O)C3CCC2(O)C1` (stereo partly specified), for which the inhibition was 75% (active).

Take `C[C@H]1O[C@@H](OC2CC[C@]3(C=O)[C@H]4CC[C@]5(C)[C@@H](C6=CC(=O)OC6)CC[C@]5(O)[C@@H]4CC[C@]3(O)C2)CC2OC(C)(C)OC21` (stereo partly specified): the inhibition was 73% (active).

In the case of `COc1ccc(CNCCc2c(C)[nH]c3ccc(OC(F)(F)F)cc23)c(OC)c1`, the inhibition is 57.8% (active). Under `CCOc1ccc(N=Cc2c(O)n(Cc3ccccc3)c(=S)[nH]c2=O)cc1` stands 8.4%.

For `Cn1cccc1CN1CCN(C(=O)COc2ccccc2)CC1`, the inhibition was 16.7%. As to `CN(C)C(=O)Oc1ccc2c(c1)O/C(=C\c1ccc(Cl)cc1)C2=O`, the inhibition is -16.2%. As to `CCOc1cccc(=NC2CCCCC2)c2c(C)n(C)c(C)c12`, the inhibition was 27%. Next, `C[C@H]1O[C@@H](O[C@H]2[C@@H](O)C[C@H](O[C@H]3[C@@H](O)C[C@H](O[C@H]4CC[C@@]5(C)[C@H](CC[C@@H]6[C@@H]5CC[C@]5(C)[C@@H](C7=CC(=O)OC7)CC[C@]65O)C4)O[C@@H]3C)O[C@@H]2C)C[C@H](O)[C@@H]1O`: 73.9% (active); `CC(=O)Nc1cc(C(=O)N2CCC3(CC2)OCCO3)ccc1S(=O)(=O)c1ccc(Cl)cc1`: 6.8%.

`CCOc1ccc(N2C(=O)NC(=O)/C(=C/c3cnc(SC)nc3)C2=O)cc1`: the inhibition was 3%.

For the molecule `CCOC(=O)C1=CC(=C2C(=O)N(CC)C(=S)N(CC)C2=O)c2ccccc2O1`, the inhibition is 18.1%. Take `CN1CC(C(=O)c2ccc([N+](=O)[O-])cc2)C(c2ccc(Cl)cc2)C1` (stereo unspecified): the inhibition was 16.2%. Take `COCCN1C(=O)NC(=O)/C(=C\c2ccc(Br)cc2)C1=O`: the inhibition was 0.7%. With `O=c1cc(CN2CCNCC2)nc2sccn12`, the inhibition is 8.2%.

With `CC(C)c1oc(=O)cc2c1[C@@H](O)[C@H]1OC(=O)[C@@]3(C)C[C@@H](O)[C@@H](O)[C@@]2(C)C13` (stereo partly specified), the inhibition is 64.6% (active). Under `Cc1ccc(CN2CCN(CC(=O)N3CCC4(CC3)OCCO4)C2=O)cc1` stands -1.6%. Under `CC(Cc1ccccc1)NC(=O)Cc1ccc([N+](=O)[O-])cc1` (stereo unspecified) stands 4.1%. Under `O=c1[nH]c(=O)n(CCC2=CCCCC2)c(O)c1/C=N/Nc1cccc2ccccc12` stands 33.9%. For the molecule `CC1(c2ccc(Cl)cc2Cl)OCC(Cn2cncn2)O1` (stereo unspecified), the inhibition was 60.3% (active). Consider `C=C(CC1CC(O)[C@]2(C)OC3CC4OC5C[C@]6(C)O[C@]7(C)CCC8OC9C[C@]%10(C)OC%11C(C)=CC(=O)OC%11CC%10OC9C[C@@H](C)C8OC7CC6O[C@]5(C)C/C=C\C4OC3CC2O1)C(=O)O` (stereo partly specified), for which the inhibition is 12.8%. Under `C[C@@H]1CC[C@H]2[C@@H](C)C(=O)O[C@@H]3O[C@@]4(C)CC[C@@H]1[C@]32OO4` stands 9%; under `C[C@H]1C[C@@H](C)C(=O)[C@@H]([C@H](O)CC2CC(=O)NC(=O)C2)C1`, 73% (active); under `CC(C(=O)c1ccc(Cl)cc1Cl)n1cncn1` (stereo unspecified), -37.6%. Next, `O=C(Nc1ccc(OC(=O)N2CCCC2)cc1)N1CCOCC1`: 12.5%.

As for `O=C(c1cc(C(=O)NCc2ccccc2)c(=O)n(Cc2ccccc2)c1)c1cc(Br)ccc1O`, the inhibition is 2.5%. Under `C=C(CO)CC1CC(O)[C@]2(C)OC3CC4OC5C[C@]6(C)O[C@]7(C)CCC8OC9C[C@]%10(C)OC%11C(C)=CC(=O)OC%11CC%10OC9C[C@@H](C)C8OC7CC6O[C@]5(C)C/C=C\C4OC3CC2O1` (stereo partly specified) stands 4.7%; under `Nc1cc2nc3ccccc3nc2cc1N`, -1.6%.

These data come from PubChem BioAssay AID1566 (Sanford-Burnham Center for Chemical Genomics, 2009).
